In PubChem BioAssay AID651814 (National Center for Advancing Translational Sciences (NCATS), 2012):
Out of some 2,100 compounds screened, about 590 (28%) were called active. Another 42% or so got no clear call; they are omitted. The call rests on the fitted dose curve; in most records, active means well fitted inhibition curve with a large enough effect; inconclusive means small, poorly fitted or top-dose-only effect; inactive means flat fitted curve, though single readings scatter. The list shows a part of the results.

These molecules were tested against DNA dC->dU-editing enzyme APOBEC-3F (Homo sapiens) (UniProt Q8IUX4) (assay: qHTS for inhibitors of Vif-A3F interactions: Cherry picks). Details: HeLa A3F-eYFP + Vif (tagged APOBEC3F with the HIV-1 protein that degrades it), eYFP fluorescence, 24 h.
Sequence of DNA dC->dU-editing enzyme APOBEC-3F (Homo sapiens) (Q8IUX4 whole entry, looked up): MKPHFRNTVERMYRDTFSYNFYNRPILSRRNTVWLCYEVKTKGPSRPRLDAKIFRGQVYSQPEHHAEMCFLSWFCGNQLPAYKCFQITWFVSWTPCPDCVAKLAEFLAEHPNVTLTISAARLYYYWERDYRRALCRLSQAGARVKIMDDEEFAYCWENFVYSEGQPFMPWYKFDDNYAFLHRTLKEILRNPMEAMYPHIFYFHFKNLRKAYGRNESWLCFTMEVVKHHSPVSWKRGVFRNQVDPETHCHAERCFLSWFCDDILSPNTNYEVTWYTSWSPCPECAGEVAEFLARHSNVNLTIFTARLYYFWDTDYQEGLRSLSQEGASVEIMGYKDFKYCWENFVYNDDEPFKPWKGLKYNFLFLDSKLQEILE
Method in brief: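 HeLa cells stably expressing A3F-eYFP plus Vif, cultured overnight, then exposed to compounds at several concentrations for 24 h at 37 deg C. Reduced Vif-driven degradation read as rising eYFP fluorescence (488 nm ex/500-530 nm em) by laser-scanning cytometry; MG132 as positive control.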
Further: nearly all actives have a fitted effect of over 70% in size.
Potency means the concentration at half of the fitted maximal effect.
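Wherever Max response is given: % of control where 0% means no effect; active compounds raise eYFP fluorescence by blocking Vif-driven A3F loss.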

Max response, inactive:
O=C(NC1C/C(=N/O)c2cc3c(cc21)OCO3)C(F)(F)F (centres undefined) 0.0424%
N#CC(C(=O)NCc1ccccc1)c1nc2ccccc2nc1N1CCCC1 (centres undefined) -25.3%
S=c1[nH]nc(-c2cccnc2)n1/N=C/C(Cl)=C\c1ccccc1 -29.6%
Cc1cc(C)nc(-n2nc(C)cc2NC(=O)c2ccc(F)cc2F)n1 -0.0521%
COc1ccc(NC(=O)c2ccc(NC(=O)C(C)C)cc2)c([N+](=O)[O-])c1 -19.6%
CS(=O)(=O)Nc1ccc(C2=NN(S(C)(=O)=O)C(c3ccc4nccnc4c3)C2)cc1 (centres undefined) -7.65%
CCn1c(O)c(/C=N/NC(=O)c2ccncc2)c(=O)n(CC)c1=S -6.26%
O=C1c2cccc3c([N+](=O)[O-])ccc(c23)C(=O)N1c1ccccn1 -0.304%
O=S(=O)([N-]c1nc2ccccc2nc1-[n+]1ccc(-c2ccncc2)cc1)c1ccccc1 -0.136%
NC(=O)C1CCN(c2nc3ccccc3nc2NS(=O)(=O)c2ccc(Br)cc2)CC1 -0.959%
CCOc1cc(C(=O)NN=C2CCCC2)cc(OCC)c1OCC -3.9%
Cc1cc(C)nc(Nc2n[nH]c(COc3cccc4ccccc34)n2)n1 -15.5%
COc1ccc(S(=O)(=O)N2CCN(C(=O)c3ccc([N+](=O)[O-])o3)CC2)cc1 -3.97%
Cc1ccc(-c2ccc(/C=N/NC(N)=S)o2)cc1 -8.18%
CCOC(=O)c1ccc(Nc2nc3ccccc3nc2NS(=O)(=O)c2ccc(Cl)cc2)cc1 -8.48%
CCOC(=O)/C(=C/C1=CC(=C/N(C)C)/C(=O)O1)C(C)=O -9.79%
Fc1cccc(F)c1/C=N/NC(=S)Nc1cccnc1 -0.429%
Cc1c(=O)n(OCc2ccc(Cl)cc2)c2ccccc2[n+]1[O-] -8.69%
CCN1C(=O)/C(=C/C=C2\N(CC)c3cc(S(=O)(=O)N(C)C)ccc3N2c2ccccc2)SC1=S -29.7%
COc1cc(/C=C2\C(=N)N3N=C(S(C)(=O)=O)SC3=NC2=O)ccc1OC(=O)c1ccco1 3.53%
CN(C)C(=O)c1cccc(-c2cnc3c(NC=O)cc(-c4ccccc4F)cn23)c1 -4.66%
Cc1ccc(O)c(Nc2c3ccccc3nc3ccccc23)c1 -0.294%
O=C(NC(=S)N1CCc2ccccc21)c1ccco1 -0.232%
O=S(=O)(Nc1nc2n(n1)C(c1ccccc1)C=C(c1ccc(Cl)cc1)N2)c1ccccc1 (centres undefined) -9.71%
COCc1cc(C)nc(SCC(=O)Nc2ccc3[nH]c(=O)[nH]c3c2)c1C#N 0.302%
Clc1ccsc1-c1csc(-c2cccnc2)n1 -27.5%
O=C1[C@@H]2[C@@H](CN3CN(c4ccccc4)N=C(c4ccccc4)[C@@]23c2ccccc2)C(=O)N1c1ccccc1 -0.723%
CCCCN1C(=O)c2cccc3cc(O)cc(c23)C1=O -4.14%
COc1ccc2nc(NC(=S)NC(=O)c3ccco3)sc2c1 -0.262%
Cc1ccc(CN(C(=O)c2ccccc2F)c2ccccn2)o1 -5.38%
Cc1ccc2[nH]c(C(=O)NN=C3CCCCC3)c(-c3ccccc3)c2c1 0.516%
COc1cc(C(=O)Nc2nnc(Cc3ccccc3)s2)cc(OC)c1OC -23.2%
COCCN(CCOC)Cc1c(O)ccc2c1O/C(=C\c1ccc(C)o1)C2=O -17.2%
O=c1[nH]c2ccccc2n2c(C(F)(F)F)nnc12 -23.2%
COc1ccccc1-c1cc(C(=O)NN)[nH]n1 7.62%
CC(C)(C)c1ccc(Cn2c(=O)cnc3ccccc32)cc1 -25.6%
c1ccc(N=NC2=NN(c3ccccc3)CS2)cc1 0.337%
COC1=C(OC)C(=O)C(Sc2ccc3ccccc3c2)=CC1=O -9.94%
Nc1c(C(=O)O)sc2nc(-c3ccc(F)cc3)cc(-c3ccccc3)c12 -11.4%
C/C(=N\NC(=S)NC(C)C)c1ccc(C(C)(C)C)cc1 -1.78%
CCN1/C(=C/c2ccc3ccccc3[n+]2CC)C=Cc2ccccc21 -17%
Cc1ccc(Nc2nc(-c3cccnc3)nc3ccccc23)cc1 -12.4%
C/C(=N\Nc1nccnc1Cl)c1ccc(Cl)c(Cl)c1 0.009%
Cc1cc(C)cc(NC(=S)NC(=O)C2CC2)c1 -4.35%
CC1=C(n2nnc3ccccc32)C(c2ccccc2)C(C#N)=C(N)O1 (centres undefined) -5.98%
FC(F)(F)c1ccccc1NC(=S)NN=C1CCCCCC1 0.807%
O=C1OC(/C(=C\Nc2cc(Cl)ccc2O)[N+](=O)[O-])c2ccccc21 (centres undefined) -13.5%
CC(/C=C/c1ccc(N(C)C)cc1)=N\N=C(/N)SC1CC(=O)N(c2ccc(C(=O)O)cc2)C1=O (centres undefined) -20.3%
CCOC(=O)c1sc(NC(=S)NC(=O)c2ccco2)nc1C 0.261%

Potency, active:
O=C1S/C(=C/c2ccc(N3CCOCC3)o2)C(=O)N1Cc1c(F)cccc1Cl 2.5 µM
CC1=CN2C(=N)/C(=C/c3ccc([N+](=O)[O-])o3)C(=O)N=C2S1 14 µM
CC[n+]1c(/C=C/Nc2ccccc2)oc2ccccc21 7.31 µM
CN(/N=C/c1ccc(-c2ccc([N+](=O)[O-])cc2)o1)c1ccccc1 0.731 µM
CCCOc1ccc(C(=O)Nc2cccc(NC(=O)c3ccc(Cl)cc3Cl)c2)cc1 16.4 µM
COc1ccc(N=Cc2c(O)c3ccccc3n2C(C)=O)cc1 20.6 µM
CCOC(=O)c1cc2n(c1/N=C/N(C)C)-c1ccccc1C2=O 18.4 µM
COc1ccc2nc(SCC(=O)N3CC(=O)Nc4ccccc43)c(C#N)cc2c1 10.3 µM
COc1ccc(Cn2c(C)nc3c(c2=O)c2nc4ccccc4nc2n3Cc2ccco2)cc1 14.6 µM
COc1cc2nc(SCC(=O)NCc3ccco3)n(Cc3ccc(Cl)cc3)c(=O)c2cc1OC 8.2 µM
CN(C)c1ccc(/C=C/c2ccnc3ccccc23)c(N)c1 7.31 µM
COc1cc2c3nnc(-c4ccc(F)cc4)c-3cn(Cc3ccc(C)cc3)c2cc1OC 9.94 µM
Nc1c(C(=O)N/N=C/c2cccnc2)oc2nc(-c3ccccc3)cc(-c3ccco3)c12 13 µM
Cc1ccc(-c2nc(-c3cc4cccc(OCc5cccc(F)c5)c4oc3=O)no2)cc1 18.4 µM
COc1ccccc1N1N=C(c2ccc([N+](=O)[O-])cc2)CC1c1ccccc1 (centres undefined) 1.12 µM
COc1cccc(C(=O)c2sc3nc(-c4ccccc4)cc(C(F)(F)F)c3c2N)c1 1.46 µM
COc1ccccc1NS(=O)(=O)c1cc([N+](=O)[O-])ccc1N/N=C/c1sc(N2CCOCC2)nc1-c1ccccc1 2.06 µM
COc1cccc(/C(O)=C/c2nc3ccc(C(=O)NCCc4ccc(Cl)cc4)cc3[nH]c2=O)c1 8.2 µM
CCc1cc(/C=C/c2ccnc3ccccc23)ccc1N(C)C 14.6 µM
O=C(C[n+]1cccc2cc(Cl)ccc21)c1ccc2ccccc2c1 18.4 µM
COc1cc(/C=C2/SC(=S)N(Cc3ccccc3)C2=O)cc(Cl)c1O 4.44 µM
Cc1ccc2nc(/C(C#N)=C/c3ccc(-c4ccc(F)cc4F)o3)[nH]c2c1 4.11 µM
COc1cc(N2CCCC2)c(OC)cc1/C=C(/C#N)c1ccc(F)cc1 20.6 µM
C=CCSc1nnc(C)c(/C=C/Nc2ccc(Cl)cc2)n1 20.6 µM
CC(O)CN(CC(C)O)c1ccc2c(c1)Cc1cc([N+](=O)[O-])ccc1-2 (centres undefined) 3.66 µM
CCc1sc(-c2cc3ccc(O)cc3oc2=O)nc1-c1ccc(C)cc1 4.11 µM
O=C(NCc1cccc(F)c1)c1cccc2c1C(=O)c1ccc(N3CCCC3)cc1S2(=O)=O 14 µM
Cc1ccc(S(=O)c2ccc([N+](=O)[O-])c3nonc23)cc1 (centres undefined) 18.4 µM
CCOC(=O)/C=c1/s/c(=C\c2c(OC)ccc3ccccc23)c(=O)n1CC(=O)NCC1CCCO1 (centres undefined) 11.2 µM
COc1ccc(NC(=O)c2sc3nc(-c4ccc(OC)cc4)cc(C(F)(F)F)c3c2N)cc1 1.3 µM
C[n+]1ccc(/C=C/c2c[nH]c3ccc(F)cc23)cc1 16.4 µM
COc1cccc(N2CCN(Cc3nc4scc(-c5ccccc5)c4c(=O)[nH]3)CC2)c1 17.7 µM
O=C(NNC1=Nc2cccc3cccc1c23)c1ccc(Br)cc1 16.4 µM
CN(C)c1ccc(/C=C/c2nc3ccccc3c(=O)n2CCO)cc1 20.6 µM
Cc1ccc(-c2csc(NC3OC(=O)c4ccccc43)n2)cc1 (centres undefined) 14 µM
O=C1c2cccc3c(N4CCCCC4)ccc(c23)C(=O)N1CCO 15.8 µM
Cc1cccc2cc3c(N)c(C(=O)N4CCCc5ccccc54)sc3nc12 9.2 µM
O=C(NCCc1ccccc1Cl)c1ccc(Cn2c(=O)c3cccn3c3cccnc32)cc1 20.6 µM
CCOC(=O)/C=c1\s/c(=C\c2c(OC)ccc3ccccc23)c(=O)n1CC(=O)NCC1CCCO1 (centres undefined) 14.6 µM
C(=Cc1c[nH]c2ccccc12)c1ccc2ccccc2n1 23.1 µM
O=c1c2ccccc2sc2ccc(NCCCN3CCOCC3)cc12 20.6 µM
OCC[n+]1ccc(/C=C/c2c[nH]c3ccccc23)cc1 8.2 µM
N#Cc1c(C(F)(F)F)cc(-c2ccccc2)nc1SCc1nc(N)nc(N2CCOCC2)n1 5.8 µM
NN=C1c2ccccc2C(=O)C1C(=O)C(c1ccccc1)c1ccccc1 (centres undefined) 7.9 µM
O=S(=O)(Nc1ccc(C(O)(C(F)(F)F)C(F)(F)F)cc1)c1ccc(Cl)c2nonc12 12.5 µM
